From PubChem BioAssay (EPA / NIEHS)
Active and inactive are the calls of the source. The calls were made as follows: active = hit-call score of the fitted dose curve at least 0.9, where 1 is the maximum; inactive = score below 0.9.

Legend:
[1] = ATG_GRE_CIS: Attagene CIS-FACTORIAL HepG2 Assay for human Glucocorticoid Response Elements (GRE) (AID 2282947); conditions: HepG2 GRE cis-reporter, Attagene multiplex mRNA; actives raise or lower the signal
Outline: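 Fluorescence intensity of reporter-specific cDNA fragments, separated by capillary electrophoresis, provides the signal. Constructs carry cis-regulating promoters in transiently transfected HepG2 liver cells; 24 h incubation; fitting is bidirectional against DMSO.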

[2] = ATG_ISRE_CIS: Attagene CIS-FACTORIAL HepG2 Assay for human Interferon Regulatory Factor 1 (IRF1) binding to an Interferon-Stimulated Response Element (ISRE) (AID 2282948); conditions: HepG2 ISRE cis-reporter (Attagene), mRNA transcription readout; actives raise or lower the signal
Outline: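 Multiplexed mRNA reporter readout in human liver HepG2 cells: cis-element-driven reporters transfected, compound added for 24 h, transcripts amplified, fluorescently labelled and sized by capillary electrophoresis; curve fitting bidirectional against DMSO.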

[3] = ATG_M_32_CIS: Attagene CIS-FACTORIAL HepG2 Assay for M32 Transcription Factor (Internal Marker) (AID 2282949); conditions: HepG2 Attagene cis-factorial M32 reporter, mRNA; actives raise or lower the signal;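 also: background control marker of the multiplexed CIS panel rather than a real target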
Outline: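 HepG2 human liver cells transiently transfected with cis-promoter-driven multiple reporter transcription units, dosed 24 h. Reporter mRNA quantified by RT-PCR, FAM-labelled primer extension, HpaI digest and capillary electrophoresis; bidirectional fit versus DMSO baseline.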

[4] = ATG_M_06_CIS: Attagene CIS-FACTORIAL HepG2 Assay for M06 Transcription Factor (Internal Marker) (AID 2282950); conditions: HepG2 Attagene CIS-FACTORIAL M06 internal marker reporter; actives raise or lower the signal
Outline: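 Read-out is fluorescence of labelled reporter cDNA fragments resolved by capillary electrophoresis after RT-PCR. Cells: HepG2 carrying transfected cis-promoter reporter units, treated 24 h. Gain or loss of signal fitted relative to DMSO.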

[5] = molecular target: Hepatocyte nuclear factor 6 (Homo sapiens) (UniProt Q9UBC0); assay: ATG_HNF6_CIS: Attagene CIS-FACTORIAL HepG2 Assay for human Hepatocyte Nuclear Factor 6 (HNF6) (AID 2282952); conditions: HepG2 Attagene cis-factorial HNF6 reporter transcription; actives raise or lower the signal
Outline: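 Using cis-element reporters in HepG2 liver cells, the assay tracks endogenous factor-driven transcription 24 h post-dosing. Signal comes from 6-FAM-labelled, HpaI-digested RT-PCR fragments, with gain or loss scored against DMSO.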

[6] = molecular target: Heat shock factor protein 1 (Homo sapiens) (UniProt Q00613); assay: ATG_HSE_CIS: Attagene CIS-FACTORIAL HepG2 Assay for human Heat Shock Transcription Factor 1 (HSE) (AID 2282953); conditions: HepG2 HSE cis-reporter, Attagene RNA transcription; actives raise or lower the signal
Outline: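 HepG2, transient MRTU transfection, cis-promoter reporters (endogenous TF activity). 24 h compound. RNA → oligo(dT) RT → PCR → 6-FAM primer extension → HpaI cut → CE. Bidirectional fit vs DMSO.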

[7] = ATG_MRE_CIS: Attagene CIS-FACTORIAL HepG2 Assay for human Metal Responsive Element (MRE) (AID 2282954); conditions: HepG2 MRE cis-reporter transcription, Attagene multiplex; actives raise or lower the signal
Outline: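 Measured here is mRNA induction from an MRE cis-element reporter in HepG2 after 24 h, quantified by fluorescence of labelled RT-PCR products on capillary electrophoresis; gain- and loss-of-signal fits use DMSO as baseline.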

[8] = ATG_PBREM_CIS: Attagene CIS-FACTORIAL HepG2 Assay for human Phenobarbital-responsive Enhancer Module (PBREM) (AID 2282955); conditions: HepG2 PBREM cis-reporter, Attagene multiplexed transcription; actives raise or lower the signal
Outline: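 HepG2, transient MRTU transfection, 24 h dosing; RNA → oligo(dT) RT → PCR → 6-FAM extension → HpaI → CE. Bidirectional fit vs DMSO.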

[9] = molecular target: Paired box protein Pax-6 (Homo sapiens) (UniProt P26367); assay: ATG_Pax6_CIS: Attagene CIS-FACTORIAL HepG2 Assay for human Paired Box 6 (PAX6) (AID 2282956); conditions: HepG2 CIS-FACTORIAL PAX6 reporter transcription, RNA readout; actives raise or lower the signal
Outline: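 Fluorescent RT-PCR products separated by capillary electrophoresis report PAX6-linked promoter mRNA in HepG2 cells 24 h post-dose. Curves fitted bidirectionally, DMSO as negative control.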

[10] = ATG_PXRE_CIS: Attagene CIS-FACTORIAL HepG2 Assay for human Pregnane X Receptor Element (PXRE) (AID 2282957); conditions: HepG2 Attagene CIS-FACTORIAL PXRE reporter, mRNA; actives raise or lower the signal
Outline: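 Using HepG2 transfected with multiple reporter transcription units, endogenous factor-driven transcription was scored as reporter mRNA after 24 h exposure.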

[11] = ATG_PPRE_CIS: Attagene CIS-FACTORIAL HepG2 Assay for human Peroxisome Proliferator-activated Response Element (PPRE) (AID 2282958); conditions: HepG2 PPRE cis-element reporter, Attagene transcription factor profiling; actives raise or lower the signal
Outline: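 Transcript-level reporter induction in transfected HepG2 cells after 24 h chemical exposure, quantified by fluorescence from RT-PCR products separated by capillary electrophoresis.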

[12] = ATG_RORE_CIS: Attagene CIS-FACTORIAL HepG2 Assay for human RAR-related Orphan Receptor Element (RORE) (AID 2282959); conditions: HepG2 Attagene cis-factorial RORE reporter, mRNA; actives raise or lower the signal
Outline: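 Multiplexed reporter assay measuring mRNA induction from a cis promoter element in transiently transfected HepG2 cells after 24 h treatment. Detection via RT-PCR and capillary electrophoresis fluorescence; DMSO serves as baseline.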

[13] = ATG_Sox_CIS: Attagene CIS-FACTORIAL HepG2 Assay for human SRY-box transcription factor (SOX) (AID 2282960); conditions: HepG2 Attagene cis-factorial SOX reporter, mRNA; actives raise or lower the signal
Outline: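 Cells were transfected with reporter constructs under cis-regulatory promoters, then exposed to chemicals for 24 h. Reporter transcripts were quantified by fluorescence after RT-PCR and capillary electrophoresis; activity was fitted in both directions against DMSO.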

[14] = molecular target: Transcription factor Sp1 (Homo sapiens) (UniProt P08047); assay: ATG_Sp1_CIS: Attagene CIS-FACTORIAL HepG2 Assay for human Specificity Protein 1 (Sp1) (AID 2282961); conditions: HepG2 Sp1 cis-reporter transcription, actives raise or lower the signal
Outline: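 Measures mRNA induction of an Sp1-linked reporter in HepG2 cells 24 h post-dosing. Multiplexed reporters read by RT-PCR and capillary electrophoresis; DMSO serves as negative control and baseline.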

[15] = ATG_SREBP_CIS: Attagene CIS-FACTORIAL HepG2 Assay for human Sterol Regulatory Element Binding (SREBP) (AID 2282962); conditions: HepG2 Attagene cis-factorial SREBP reporter, mRNA; actives raise or lower the signal
Outline: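 Endogenous factor activity is measured in HepG2 through multiplexed reporter units under cis-element control. Following a 24 h incubation, reporter transcripts are reverse-transcribed, PCR-amplified and sized by capillary electrophoresis; activity is fitted in both directions relative to DMSO.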

[16] = molecular target: Signal transducer and activator of transcription 3 (Homo sapiens) (UniProt P40763); assay: ATG_STAT3_CIS: Attagene CIS-FACTORIAL HepG2 Assay for human Signal Transducer and Activator of Transcription 3 (STAT3) (AID 2282963); conditions: HepG2, Attagene cis-factorial STAT3 reporter transcription; actives raise or lower the signal
Outline: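 Fluorescence intensity of 6-FAM-labelled reporter fragments, separated by capillary electrophoresis after RT-PCR, gave the signal. Cells were HepG2 transfected with cis-element reporter units and treated 24 h; fitting was bidirectional relative to DMSO.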

[17] = ATG_TA_CIS: Attagene CIS-FACTORIAL HepG2 Assay for human TA Basal Promoter (AID 2282964); conditions: HepG2 Attagene CIS-factorial TA basal promoter reporter; actives raise or lower the signal
Outline: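 Read-out: fluorescent reporter-transcript fragments resolved by capillary electrophoresis after RT-PCR and HpaI digestion. Source: HepG2 cells carrying transiently transfected multi-reporter cis constructs, treated 24 h. Endpoint fitted bidirectionally relative to DMSO.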

[18] = ATG_TCF_b_cat_CIS: Attagene CIS-FACTORIAL HepG2 Assay for human T-Cell-Factor with beta-catenin (TCF/b-cat) (AID 2282965); conditions: HepG2 TCF/beta-catenin cis-reporter transcription, actives raise or lower the signal
Outline: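 HepG2 cells transiently transfected with cis-promoter-driven multiplexed reporter units; reporter mRNA measured 24 h after dosing by RT-PCR, FAM labelling, HpaI digestion and capillary electrophoresis. Bidirectional fitting relative to DMSO baseline.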

[19] = molecular target: Hypoxia-inducible factor 1-alpha (Homo sapiens) (UniProt Q16665); assay: ATG_HIF1a_CIS: Attagene CIS-FACTORIAL HepG2 Assay for human Hypoxia Inducible Factor 1 (HIF1A) (AID 2282951); conditions: HepG2 Attagene cis-factorial HIF1a reporter transcription; actives raise or lower the signal
Outline: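 HepG2, transient cis-reporter library, 24 h dosing. RNA → RT (oligo dT) → PCR → 6-FAM primer extension → HpaI → CE. Bidirectional curve fit vs DMSO.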

Measured: AC50

Chain of Heat shock factor protein 1 (Homo sapiens) (Q00613 whole entry, looked up): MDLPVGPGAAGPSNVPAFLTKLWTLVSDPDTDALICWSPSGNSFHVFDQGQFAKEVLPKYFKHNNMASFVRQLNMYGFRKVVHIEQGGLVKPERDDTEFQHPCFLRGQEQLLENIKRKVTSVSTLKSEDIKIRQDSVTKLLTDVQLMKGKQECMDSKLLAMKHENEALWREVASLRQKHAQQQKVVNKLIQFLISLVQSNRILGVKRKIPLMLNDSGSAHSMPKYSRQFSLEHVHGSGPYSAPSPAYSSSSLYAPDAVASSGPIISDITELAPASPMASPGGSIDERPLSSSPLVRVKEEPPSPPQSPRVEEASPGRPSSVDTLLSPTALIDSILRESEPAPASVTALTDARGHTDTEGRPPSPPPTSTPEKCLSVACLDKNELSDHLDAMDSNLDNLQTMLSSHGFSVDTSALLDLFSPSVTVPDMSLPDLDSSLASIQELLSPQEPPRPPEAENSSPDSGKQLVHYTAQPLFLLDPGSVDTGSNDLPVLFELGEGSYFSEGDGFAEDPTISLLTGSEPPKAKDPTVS
Chain of Hypoxia-inducible factor 1-alpha (Homo sapiens) (Q16665 whole entry, looked up): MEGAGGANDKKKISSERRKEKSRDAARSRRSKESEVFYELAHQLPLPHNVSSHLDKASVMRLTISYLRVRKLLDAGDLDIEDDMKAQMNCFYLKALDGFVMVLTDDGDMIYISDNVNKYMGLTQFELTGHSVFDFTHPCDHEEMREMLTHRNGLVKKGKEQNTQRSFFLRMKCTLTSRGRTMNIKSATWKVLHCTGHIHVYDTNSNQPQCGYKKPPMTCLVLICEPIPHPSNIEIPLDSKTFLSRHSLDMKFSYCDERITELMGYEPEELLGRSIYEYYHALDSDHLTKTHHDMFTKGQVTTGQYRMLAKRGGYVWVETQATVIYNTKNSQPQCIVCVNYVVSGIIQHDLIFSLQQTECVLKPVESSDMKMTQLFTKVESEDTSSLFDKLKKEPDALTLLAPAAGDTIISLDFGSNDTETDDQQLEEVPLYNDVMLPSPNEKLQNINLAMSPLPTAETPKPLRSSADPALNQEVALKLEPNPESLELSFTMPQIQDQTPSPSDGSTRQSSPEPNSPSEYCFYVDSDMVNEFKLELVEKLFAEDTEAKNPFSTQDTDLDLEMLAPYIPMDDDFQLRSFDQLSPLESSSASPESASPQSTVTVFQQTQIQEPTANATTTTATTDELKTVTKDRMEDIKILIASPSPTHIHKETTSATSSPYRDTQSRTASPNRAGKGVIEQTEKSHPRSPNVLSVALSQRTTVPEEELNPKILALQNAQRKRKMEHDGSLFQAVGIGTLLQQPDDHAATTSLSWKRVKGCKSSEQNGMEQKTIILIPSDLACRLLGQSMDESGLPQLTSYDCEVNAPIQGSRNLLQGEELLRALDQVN
Chain of Transcription factor Sp1 (Homo sapiens) (P08047 whole entry, looked up): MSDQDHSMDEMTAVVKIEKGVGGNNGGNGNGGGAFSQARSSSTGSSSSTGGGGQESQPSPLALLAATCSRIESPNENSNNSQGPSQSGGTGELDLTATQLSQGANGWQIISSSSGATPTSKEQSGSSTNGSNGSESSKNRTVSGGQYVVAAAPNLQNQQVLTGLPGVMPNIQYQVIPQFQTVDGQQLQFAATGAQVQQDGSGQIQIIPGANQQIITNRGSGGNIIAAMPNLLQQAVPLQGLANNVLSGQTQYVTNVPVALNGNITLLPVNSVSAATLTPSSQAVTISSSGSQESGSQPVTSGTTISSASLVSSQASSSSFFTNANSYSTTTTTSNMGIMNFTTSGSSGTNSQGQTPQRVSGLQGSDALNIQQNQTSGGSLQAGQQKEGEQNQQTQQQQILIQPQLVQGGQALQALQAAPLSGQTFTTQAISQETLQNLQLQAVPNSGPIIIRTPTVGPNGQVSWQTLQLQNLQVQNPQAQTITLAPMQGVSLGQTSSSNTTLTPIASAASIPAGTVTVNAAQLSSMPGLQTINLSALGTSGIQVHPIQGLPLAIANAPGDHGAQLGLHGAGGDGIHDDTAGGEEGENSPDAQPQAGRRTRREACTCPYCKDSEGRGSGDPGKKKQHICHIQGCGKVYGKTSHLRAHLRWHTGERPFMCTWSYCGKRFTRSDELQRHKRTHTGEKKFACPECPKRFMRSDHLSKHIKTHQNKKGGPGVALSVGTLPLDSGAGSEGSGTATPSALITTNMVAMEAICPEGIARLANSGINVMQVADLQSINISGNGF
Chain of Paired box protein Pax-6 (Homo sapiens) (P26367 whole entry, looked up): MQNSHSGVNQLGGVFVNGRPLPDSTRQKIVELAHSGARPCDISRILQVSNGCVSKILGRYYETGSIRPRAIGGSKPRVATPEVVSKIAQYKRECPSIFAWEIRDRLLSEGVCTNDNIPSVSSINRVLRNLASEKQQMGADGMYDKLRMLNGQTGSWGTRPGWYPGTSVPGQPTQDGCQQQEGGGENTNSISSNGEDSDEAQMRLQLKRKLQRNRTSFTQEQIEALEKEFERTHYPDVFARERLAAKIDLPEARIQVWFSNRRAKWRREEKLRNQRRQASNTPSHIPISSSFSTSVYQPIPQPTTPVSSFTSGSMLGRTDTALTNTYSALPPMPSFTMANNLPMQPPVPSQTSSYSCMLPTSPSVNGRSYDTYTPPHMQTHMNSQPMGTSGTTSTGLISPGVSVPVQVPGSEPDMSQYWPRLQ
Chain of Hepatocyte nuclear factor 6 (Homo sapiens) (Q9UBC0 whole entry, looked up, the tested form may be a part): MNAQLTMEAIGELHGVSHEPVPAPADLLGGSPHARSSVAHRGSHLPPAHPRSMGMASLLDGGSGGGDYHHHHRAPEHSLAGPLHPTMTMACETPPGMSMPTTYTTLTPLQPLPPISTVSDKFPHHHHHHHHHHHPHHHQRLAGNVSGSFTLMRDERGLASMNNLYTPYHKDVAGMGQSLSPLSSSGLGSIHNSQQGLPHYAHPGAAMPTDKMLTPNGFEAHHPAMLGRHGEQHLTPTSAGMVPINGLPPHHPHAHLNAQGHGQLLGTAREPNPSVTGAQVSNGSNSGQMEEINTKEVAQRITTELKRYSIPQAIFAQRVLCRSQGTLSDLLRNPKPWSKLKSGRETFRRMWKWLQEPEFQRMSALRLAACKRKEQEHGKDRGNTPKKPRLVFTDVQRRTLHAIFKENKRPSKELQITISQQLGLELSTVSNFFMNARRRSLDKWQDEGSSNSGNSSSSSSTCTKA
Chain of Signal transducer and activator of transcription 3 (Homo sapiens) (P40763 whole entry, looked up, the tested form may be a part): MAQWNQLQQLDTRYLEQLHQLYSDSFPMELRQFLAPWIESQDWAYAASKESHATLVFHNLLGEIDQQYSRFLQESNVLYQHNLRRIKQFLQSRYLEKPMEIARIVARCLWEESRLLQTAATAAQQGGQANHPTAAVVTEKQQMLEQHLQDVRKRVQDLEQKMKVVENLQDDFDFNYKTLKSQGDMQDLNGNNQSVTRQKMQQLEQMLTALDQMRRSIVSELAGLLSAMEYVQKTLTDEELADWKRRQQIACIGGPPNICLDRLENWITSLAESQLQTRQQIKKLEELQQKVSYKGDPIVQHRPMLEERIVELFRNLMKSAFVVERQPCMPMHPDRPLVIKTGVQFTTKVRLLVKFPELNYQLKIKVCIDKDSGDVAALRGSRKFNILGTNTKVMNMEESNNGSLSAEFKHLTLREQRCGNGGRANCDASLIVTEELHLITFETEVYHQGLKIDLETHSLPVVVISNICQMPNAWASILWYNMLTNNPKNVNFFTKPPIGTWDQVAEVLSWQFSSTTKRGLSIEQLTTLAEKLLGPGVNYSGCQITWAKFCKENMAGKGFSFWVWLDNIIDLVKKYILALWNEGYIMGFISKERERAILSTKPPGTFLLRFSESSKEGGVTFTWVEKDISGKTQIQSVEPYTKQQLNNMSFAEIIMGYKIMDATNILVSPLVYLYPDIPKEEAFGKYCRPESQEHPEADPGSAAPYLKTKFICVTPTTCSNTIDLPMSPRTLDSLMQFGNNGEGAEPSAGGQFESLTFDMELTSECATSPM

CN1Cc2c(N)cccc2C(c2ccccc2)C1 (stereo unspecified)
inactive: [1] | [2] | [3] | [4] | [5] | [6] | [7] | [8] | [9] | [11] | [12] | [13] | [14] | [15] | [16] | [17] | [18]
active: [10] 6.9 µM

Nc1ccc(S(=O)(=O)O)c(N)c1
inactive: [1] | [2] | [3] | [4] | [19] | [6] | [7] | [9] | [10] | [11] | [13] | [14] | [15] | [16] | [17] | [18]

CCCC(=O)OCCC(C)CCC=C(C)C (stereo unspecified)
inactive: [2] | [3] | [4] | [19] | [6] | [7] | [8] | [9] | [11] | [12] | [13] | [14] | [15] | [16] | [17] | [18]
active: [5] 180 µM | [10] 56.1 µM

CO[Si](C)(OC)c1ccccc1
inactive: [1] | [2] | [4] | [19] | [5] | [6] | [7] | [8] | [9] | [11] | [12] | [13] | [14] | [15] | [16] | [17]

Cc1cccc(Nc2ccccc2C(=O)O)c1C
inactive: [1] | [2] | [3] | [4] | [5] | [6] | [8] | [9] | [13] | [14] | [15] | [17]
active: [10] 14.1 µM | [18] 19.8 µM

O=C(O)CCCCC1CCSS1 (stereo unspecified)
inactive: [1] | [2] | [3] | [4] | [5] | [6] | [7] | [9] | [10] | [11] | [13] | [14] | [15] | [16] | [17] | [18]

C=COCCOCCOCCOC=C
inactive: [1] | [2] | [4] | [19] | [5] | [6] | [7] | [8] | [9] | [10] | [11] | [12] | [13] | [14] | [15] | [16] | [17] | [18]

CC1(C)[C@H](C(=O)OCc2cccc(Oc3ccccc3)c2)[C@@H]1C=C(Cl)Cl
inactive: [1] | [2] | [4] | [19] | [5] | [6] | [7] | [8] | [9] | [12] | [13] | [14] | [15] | [16] | [17] | [18]
active: [10] 4.97 µM

COc1nc(C)nc(N)n1
inactive: [1] | [2] | [3] | [4] | [19] | [7] | [9] | [10] | [11] | [12] | [14] | [15] | [16] | [18]

O=c1cc(-c2ccccc2)oc2cc(O)cc(O)c12
inactive: [1] | [2] | [3] | [4] | [6] | [8] | [9] | [10] | [13] | [14] | [15] | [16] | [17] | [18]
active: [11] 4.28 µM

Cc1ccc(O)c(C(C)(C)C)c1
active: [1] 100 µM | [7] 146 µM | [9] 138 µM | [10] 25.1 µM | [12] 162 µM | [14] 80.7 µM | [15] 100 µM
inactive: [2] | [3] | [4] | [19] | [6] | [8] | [13] | [16] | [17] | [18]

COc1ccnc(CS(=O)c2nc3cc(OC(F)F)ccc3[nH]2)c1OC (stereo unspecified)
inactive: [2] | [3] | [4] | [19] | [5] | [6] | [7] | [8] | [9] | [11] | [12] | [14] | [16] | [17] | [18]
active: [10] 8.07 µM

C[C@H]1C[C@H]2[C@@H]3CCC4=CC(=O)C=C[C@]4(C)[C@@]3(F)[C@@H](O)C[C@]2(C)[C@@]1(O)C(=O)COP(=O)(O)O
inactive: [2] | [3] | [4] | [19] | [5] | [7] | [9] | [11] | [12] | [13] | [14] | [15] | [16] | [17] | [18]
active: [1] 0.0823 µM
